# Bioassay records as filed in PubChem BioAssay.
# An excerpt weighted towards active compounds, which were near 1.1% of everything screened.
# A3G deaminase: APOBEC3G (human) deaminase inhibition. recombinant A3G, ssDNA deamination FAM/TAMRA fluorescence. actives 0.28% (n = 330,000). AID 493012. inhibition, % at 20 µM. Q9HC16;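 active means inhibition of at least 40% at 20 µM, with no more than 30% in the related APOBEC3A deaminase screen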;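 further: plate controls were DMSO wells with A3G for no effect and wells lacking A3G enzyme for full effect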
# Target sequence (Q9HC16 whole entry, looked up): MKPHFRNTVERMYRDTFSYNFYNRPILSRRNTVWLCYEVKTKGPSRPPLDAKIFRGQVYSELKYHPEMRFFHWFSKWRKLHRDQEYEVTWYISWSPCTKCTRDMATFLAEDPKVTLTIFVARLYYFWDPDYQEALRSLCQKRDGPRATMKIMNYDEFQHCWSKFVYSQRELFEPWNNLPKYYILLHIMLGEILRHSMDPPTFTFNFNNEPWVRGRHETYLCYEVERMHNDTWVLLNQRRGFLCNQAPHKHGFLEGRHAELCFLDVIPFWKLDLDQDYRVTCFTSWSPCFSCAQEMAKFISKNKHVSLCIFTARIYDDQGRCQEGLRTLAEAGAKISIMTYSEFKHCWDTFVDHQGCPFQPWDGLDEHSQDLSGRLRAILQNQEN
# APOBEC3A inh: blocks human APOBEC3A ssDNA deamination; P31941; AID 493011; inhibition, % at 20 µM; actives 0.41% (n = 330,000); recombinant A3A, FAM/TAMRA ssDNA deamination fluorescence;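 active means at least 40% inhibition at 20 µM here, with at most 30% in a related deaminase screen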;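 further: plate controls were A3A with DMSO for no effect and wells lacking A3A enzyme for full effect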
# Target sequence (P31941 whole entry, looked up): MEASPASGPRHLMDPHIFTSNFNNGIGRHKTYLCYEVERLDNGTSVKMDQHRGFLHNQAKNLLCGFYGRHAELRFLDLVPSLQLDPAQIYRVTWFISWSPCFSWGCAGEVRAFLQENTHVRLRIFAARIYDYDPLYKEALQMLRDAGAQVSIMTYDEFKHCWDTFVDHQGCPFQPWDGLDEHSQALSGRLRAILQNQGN
# A1 inh: inhibitors of the anti-apoptotic protein A1, read as caspase activation; MEF A1-2A-BIM cells, Caspase-Glo 3/7 luminescence, 3 h; percent of clofoctol response, vehicle zero; caspase activation, % (no concentration beside the values); actives 0.066% (n = 330,000); AID 2462;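 active means over half of replicate activation scores above 10%, or exactly half above 10 with the replicate mean above 10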
# beta cell repl: induces beta-cell replication in MIN6 cells | actives 0.29% (n = 330,000) | MIN6 cells proliferation, ATPlite luminescence, 48 h; cells starved in 0.2% serum; 100% = growth in 10% serum | proliferation, % at 10 µM;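 active means compounds whose signal lies at least 3.5 SD above the mean of all wells on their plate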;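 further: 0% = DMSO-treated cells in low-serum medium and 100% = 10% serum control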
# APOBEC3A confirm: confirmation of human APOBEC3A DNA deaminase inhibitors. shares compounds with APOBEC3A inh. recombinant A3A, ssDNA deaminase UDG fluorescence assay. actives 63% (n = 1,400). inhibition, % at 20 µM;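 active means inhibition reaching a set limit, 80% of the first screen's cutoff, at 20 µM in any replicate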;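 further: plate controls were DMSO wells with A3A for no effect and wells lacking A3A enzyme for full effect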
# UDG A3A counter: inhibits UDG, flagging false APOBEC3A inhibitors. 1,000 tested, under 10 active. shares compounds with APOBEC3A inh. UDG counterscreen, FAM/TAMRA uracil oligo fluorescence. inhibition, % at 20 µM. AID 504714; call rule not given here
# * = called active by the depositor; nt = no result shown; + = active, no number.
SMILES,A3G deaminase,APOBEC3A inh,A1 inh,beta cell repl,APOBEC3A confirm,UDG A3A counter
CC1CN(c2nc(Nc3ccccc3F)nc(N)c2[N+](=O)[O-])CC(C)O1 (stereo not drawn),-5,-1,2,-3,nt,nt
CCN1CCN(c2ccc(NC(=O)c3ccc(Cl)c(N4CCCC4=O)c3)cc2)CC1,8,66*,0,-1,26,nt
CCN1CCN(c2ccc(S(=O)(=O)N3CCCCC3)cc2NC(=O)c2sccc2C)CC1,21,69*,-2,-2,64*,-3
CCOC(=O)CSc1ccc(C(=O)NCCCN2CCOCC2)cc1[N+](=O)[O-],-8,-2,1,-3,nt,nt
COC(=O)Cn1cc(/C=C/c2cc[n+](C)cc2)c2ccccc21,25,66*,-1,-2,67*,0
COc1cc(OC)cc(C(=O)NCC2CCCN(C(=O)c3oc(C)cc3C)C2)c1 (stereo not drawn),-7,-4,0,2,nt,nt
CCCCCCCC[n+]1cccc2c3ccccc3ccc21,20,57*,1,-7,75*,4
CCC(Sc1ccccc1C(=O)O)C(=O)O (stereo not drawn),4,10,0,0,nt,nt
CCOC(=O)c1c(C)[nH]c(C(=O)COc2ccc3ccc(=O)oc3c2)c1C,-2,14,0,-3,nt,nt
O=C1N/C(=C/c2cccn2-c2ccc(F)cc2)C(=O)N1Cc1ccccc1,-6,0,-1,3,nt,nt
Cc1cc(C)nc(N(C#N)CCOc2ccccc2)n1,-3,0,0,-3,nt,nt
C[n+]1ccccc1C1CCCC/C1=N\NC(N)=S (stereo not drawn),14,84*,1,-2,55*,-1
CC1=NOC(=O)/C1=C\c1ccc(-c2ccc(Br)cc2C(=O)O)o1,16,53*,0,0,+,5
O=C(Cc1cccs1)Nc1nnc(Cc2ccccc2)s1,29,64*,0,-2,46*,-3
CC1(c2ccc(Cl)cc2)NC(=O)N(CC(=O)Nc2ccc(N3CCCCC3)cc2)C1=O (stereo not drawn),-6,45*,0,-3,-6,-3
O=C1/C(=C\c2ccco2)SC(=S)N1C1CCS(=O)(=O)C1 (stereo not drawn),20,35,1,0,nt,nt
O=C(Cn1cnc2ccccc2c1=O)NCCCN1CCCC1=O,-9,-2,1,-3,nt,nt
CC(Oc1ccc(Br)cc1)C(=O)Nc1cc(Cl)ccc1N1CCN(C)CC1 (stereo not drawn),9,58*,0,-6,54*,-2
O=S(=O)(NCc1ccc(F)cc1)c1ccc(-n2cccn2)cc1,3,0,-1,0,nt,nt
O=C(CSc1nnc(-c2ccncc2)n1-c1ccccc1)N1CCN(c2ccc(Cl)cc2)CC1,15,44*,-1,-3,65*,0
CN1/C(=C\C=[N+](C)c2ccccc2)C(C)(C)c2ccccc21,13,56*,-1,-4,77*,-33
CCOc1ccc(NC(=O)Cn2ncc3ccccc32)cc1,-5,-1,-7,3,nt,nt
Cc1cccnc1NC(=O)CN1C(=O)COc2ccc(Cl)cc21,17,69*,1,-4,59*,-1
Cn1c(SCC(=O)NCc2ccccc2)nnc1-c1ccc(NC(=O)CCc2ccccc2)cc1,14,58*,-2,-3,51*,-1
CCOc1ncccc1C(=O)NCc1ccc(C)cc1,-2,2,1,0,nt,nt
SMILES,A3G deaminase,APOBEC3A inh,A1 inh,beta cell repl,APOBEC3A confirm,UDG A3A counter
COc1ccc(Cl)cc1NC(=O)CN(C)C(=O)c1cccc(S(=O)(=O)N2CCN(C)CC2)c1,-6,17,2,-5,nt,nt
O=S(=O)(Nc1cc(S(=O)(=O)N2CCOCC2)ccc1NCC1CCCO1)c1ccccc1F (stereo not drawn),-3,-2,0,2,nt,nt
C[n+]1ccccc1/C=C/c1cc(Br)ccc1O,15,50*,0,5,26*,-3
N#Cc1ccc(NC(=S)Nc2ccccc2)cc1,0,44*,0,1,-7,-4
CC(CCc1ccccc1)NC(=O)COC(=O)CC1CC2CCC1C2 (stereo not drawn),-3,121*,1,-5,-6,-3
O=C(CSc1nc2sccc2c(=O)[nH]1)N1CCN(c2ccccc2)CC1,15,87*,0,-3,53*,-2
COCCn1c(=NC(=O)CSCC(=O)N2CCOCC2)sc2cc(C)ccc21,-6,-1,0,-4,nt,nt
CCOC(=O)c1sc2nc(CSc3ccccc3)nc(NCCN(C)C)c2c1C,-5,-2,1,-7,nt,nt
CCOc1ccccc1NC(=O)c1ccc(OCC(=O)N2CCOCC2)c(OC)c1,-5,-3,1,-3,nt,nt
CCOC(=O)C1=C(C)N=C2SC(C(=O)OC)=CC(=O)N2C1c1ccc(F)cc1 (stereo not drawn),-9,54*,0,-4,-1,-3
CC1CCN(S(=O)(=O)c2ccc(NC(=O)CN3C(=O)NC(C)(c4ccccc4)C3=O)cc2)CC1 (stereo not drawn),4,49*,0,-2,-3,nt
CC(=O)NC1(C(F)(F)F)NC(=O)N(c2ccc(F)cc2)C1=O (stereo not drawn),-8,-2,0,1,nt,nt
COc1c(OC(C)=O)c(=O)n2c3ccccc3c3ccnc1c32,-8,-3,0,-3,nt,nt
CC(=O)Nc1nnc(SCC(=O)NCC2CCCO2)s1 (stereo not drawn),10,41*,-1,-3,40*,5
Cc1ccc(C)c(OCCC(=O)OCC(=O)N2c3ccccc3NC(=O)C2(C)C)c1,20,52*,0,-2,56*,3
N#C/C(=C\c1cn(-c2ccccc2)nc1-c1cccnc1)c1nnc2n1CCCCC2,-3,43*,1,-1,-1,-2
O=C(COc1ccccc1Br)N1CCN(C(=O)c2ccco2)CC1,1,1,-1,0,nt,nt
COC(=O)Cn1c2[n+](c3ccccc31)CC(O)CS2 (stereo not drawn),0,0,1,-2,nt,nt
O=[N+]([O-])c1ccc2nc(N3CCCC3)sc2c1,18,45*,-6,-1,55*,-1
O=C(NC1CCCc2ccccc21)N[C@@H](Cc1ccccc1)C(=O)O (stereo partly drawn),30,-3,0,-3,nt,nt
COc1ccc(/C=N/NC(=O)C(C)Sc2ccccn2)cc1[N+](=O)[O-] (stereo not drawn),11,49*,1,-2,65*,12
c1ccc2c(c1)nc(N1CCCCCC1)c1ccccc12,12,67*,0,-3,67*,-2
CCOC(=O)C1CCCN(CC(=O)c2c[nH]c3ccc(C)cc23)C1 (stereo not drawn),-3,-2,2,-2,nt,nt
Cc1cc(=O)oc2cc(OCC(=O)OCC(=O)N(C)C3CCS(=O)(=O)C3)ccc12 (stereo not drawn),10,10,1,0,nt,nt
CCc1noc(C)c1C(=O)NNC(=O)c1cc(OC)c(OC)c(OC)c1,9,62*,0,0,54*,-1
CCOC(=O)Cn1c2[n+](c3ccccc31)CC(O)CS2 (stereo not drawn),30,69*,0,-4,86*,5
